Source: PubChem BioAssay AID720494 (Broad Institute, 2013)
Some of the results follow. Activity calls are given as the source filed them. The limit is not given here; nearly all actives have AC50 up to about 14 µM.

assay: compounds quenching or disrupting AlphaScreen beads readout – biochemical, cherry-picked samples, luminescence, artefact control, dose response (AID 720494); conditions: AlphaScreen interference counter-screen, signal luminescence; series mostly up to 12 µM; activity change, negative = inhibition: at the top concentration

| Structure (SMILES) | AC50 | activity change, negative = inhibition |
| --- | --- | --- |
| Cc1cc(N=Nc2ccc3ccccc3c2)ccc1O | 11.2 µM (active) |  |
| CCN(CC)CCOc1ccc2c(c1)C(=NNC(=O)c1ccccn1)c1cc(OCCN(CC)CC)ccc1-2 |  | -27.8% (inactive) |
| COc1ccc(N2CCN(C3CCCCC3NS(=O)(=O)c3ccccc3)CC2)cc1 (stereo not drawn) |  | -23.3% (inactive) |
| COc1ccc2[nH]c3c(C)c4cc[n+](C)cc4c(C)c3c2c1 |  | -36.2% (inactive) |
| Cc1ccc(NC(=S)N(CCCN2CCCC2)Cc2cccn2Cc2ccc(Cl)cc2)cc1 |  | -4.08% (inactive) |
| O=C(NCCc1cccc(F)c1)C1CCCN(c2nc3ccccc3s2)C1 (stereo not drawn) |  | 4.51% (inactive) |
| CN(C)CCNC(=O)c1cccc(-c2cnc3c(NC=O)cc(-c4cccc(C(F)(F)F)c4)cn23)c1 |  | -35% (inactive) |
| COc1ccc(-c2ccc3[nH]c4c(c3c2)CCN2C[C@H]3[C@H](C)ON(C)[C@H]3C[C@@H]42)cc1 |  | -4.62% (inactive) |
| COc1ccc2sc(N(CCCN(C)C)C(=O)c3ccc(S(=O)(=O)N(C)C4CCCCC4)cc3)nc2c1 |  | -35.2% (inactive) |
| C[C@H]1CN([C@@H](C)CO)C(=O)c2c(c3ccccc3n2C)-c2ccccc2CO[C@@H]1CN(C)Cc1ccc2c(c1)OCCN2C |  | -19.3% (inactive) |
| Cc1ccc(Nc2cc(C)nc3c(C)ccc([N+](=O)[O-])c23)cc1 |  | -19.2% (inactive) |
| COc1ccc2c(c1)c(=Cc1ccc(N(C)C)cc1)c1cc(-c3ccccc3)[n+](C)n12 | 3.02 µM (active) |  |
| Cc1c(C)n(Cc2ccc(Cl)cc2)c2ccc(C(=O)NCCCN3CCOCC3)cc12 |  | -29.8% (inactive) |
